# Screening results as filed in PubChem.
# Most compounds without a hit are left out; they make up all but 4.5% or so of the library.
# PfHsp40 yeast: rescue of PfHsp40-mediated yeast toxicity | S. cerevisiae expressing PfHsp40, growth rescue, ATP luminescence | growth rescue, % at 12.5 µM | hit rate 0.68% among 340,000 | AID 504582; in the data active = growth rescue above about 28%, passing the limit was not always enough;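 note: yeast W303a lacking pdr1 and pdr3 grown in galactose medium; growth measured after three days at 30 °C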
# GDH-TPI counter-1: counter-screen for M. tuberculosis FBA inhibitors: GDH-TPI coupled enzymes; inhibition, % at 4.8 µM; GDH-TPI coupled enzyme counterscreen, NADH absorbance; hit rate 1.2% among 360,000; in the data active = inhibition above about 30%;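 note: 0% = DMSO wells and 100% = wells lacking the enzyme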
# BJeLR lethal: BJeLR cell viability loss. BJeLR (HRASV12) viability, CellTiter-Glo ATP luminescence, 48 h. inhibition, % (concentration not given with the values). hit rate 0.17% among 300,000. AID 1554; in the data active = inhibition above about 50%
# PrP 5UTR inh: inhibition of PrP 5' UTR reporter expression; cell-based PrP 5' UTR mRNA reporter, plate reader; hit rate 0.35% among 340,000; inhibition, % (test concentration not listed); AID 488862; in the data active = inhibition above about 52%; note: 0 = median of the neutral control wells
# FBA Mtb inh: Mtb fructose-bisphosphate aldolase inhibition | P9WQA3 | purified M. tuberculosis FBA, fluorescence read-out | inhibition, % at 1 µM | hit rate 2.3% among 360,000;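 note: 0% = vehicle and 100% = reference inhibitor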
# Target sequence (P9WQA3 whole entry, looked up): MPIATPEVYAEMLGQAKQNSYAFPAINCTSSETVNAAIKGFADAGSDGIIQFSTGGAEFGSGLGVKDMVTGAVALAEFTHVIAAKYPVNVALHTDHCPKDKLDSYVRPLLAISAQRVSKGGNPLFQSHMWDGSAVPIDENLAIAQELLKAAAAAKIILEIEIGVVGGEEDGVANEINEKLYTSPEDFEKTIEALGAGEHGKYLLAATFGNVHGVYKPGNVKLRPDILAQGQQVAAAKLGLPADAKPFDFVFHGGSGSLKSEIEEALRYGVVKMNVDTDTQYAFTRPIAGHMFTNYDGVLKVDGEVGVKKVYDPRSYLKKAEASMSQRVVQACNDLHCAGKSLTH
# PrPC surface inh: inhibitors of human cell surface prion protein PrPC; TR-FRET read-out; hit rate 0.43% among 370,000; inhibition, % at 13.8 µM; P04156; in the data active = inhibition above about 24%; note: 0% = median of the test wells and 100% = reference compound wells
# Mtb FBA confirm: Mtb FBA inhibition, confirmed; shares compounds with FBA Mtb inh; purified M. tuberculosis FBA, fluorescence read-out; inhibition, % at 1 µM; hit rate 78% among 5,600; AID 651616;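 note: 0% = vehicle wells and 100% = reference inhibitor wells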
# GDH-TPI counter-2: GDH-TPI inhibition counter-screen for FBA inhibitors; hit rate 81% among 5,600; shares compounds with FBA Mtb inh; GDH-TPI coupled enzyme counterscreen, fluorescence; inhibition, % at 1 µM; in the data active = inhibition above about 10%
# GDH-TPI DR: GDH-TPI dose response counter-screen for Mtb FBA. IC50, µM. AID 652145. shares compounds with FBA Mtb inh. GDH-TPI coupled enzyme assay, fluorescence, artifact counterscreen. hit rate 79% among 170; call rule not given here
# * hit, by the source's call; ? = inconclusive; . = not tested or not shown; + = active, no number; ! = a repeat was not active. Cut-off read from the data, not from the text of the source, unless noted: active = inhibition above about 27%; inactive = the rest.
SMILES,PfHsp40 yeast,GDH-TPI counter-1,BJeLR lethal,PrP 5UTR inh,FBA Mtb inh,PrPC surface inh,Mtb FBA confirm,GDH-TPI counter-2,others
CC(C)Cc1nc(C#N)c(N2CCC(C(N)=O)CC2)o1,0,-2,3,-17,-3,6,.,.,
Cc1cc(N2CCN(C)CC2)nc2ccc(NC(=O)CCC(=O)NCCCOC(C)C)cc12,-1,4,-5,-10,25,4,.,.,
COc1ccc(NC(=O)c2cc(-c3cc(F)ccc3OCC3CCCO3)n[nH]2)cc1OC (stereo not given),.,12,.,.,0,9,.,.,
C=CCOc1c(Br)cc(C2C3=C(CCCC3=O)N(C)C3=C2C(=O)CCC3)cc1OCC,-2,14,0,-14,58*,-11,58*,41*,
CSCCCNc1nc(C)nc2c1nnn2Cc1ccccc1,.,.,.,.,.,5,.,.,
CCc1nnc(NS(=O)(=O)c2ccc(NC(=O)OC)cc2)s1,-1,11,10,-2,5,0,.,.,
Cc1cc(C)cc(Oc2coc3cc(OC(=O)c4cccnc4)ccc3c2=O)c1,-1,5,19,-19,32*,6,47*,36*,
O=c1cc(C(F)(F)F)c2cc3c4c(c2o1)CCCN4CCC3,0,1,4,-12,13,-3,.,.,
CC(=O)C(C)Oc1ccc2c3c(c(=O)oc2c1C)CCCC3 (stereo not given),?,16,-7,-1,61*,15,88*,70*,
COC(=O)c1c(C(=O)OC)n(CCCN)c2ccc(C)cc12,-1,1,-5,-8,98*,-4,100*,63*,
CCCCCNC(=O)C(c1ccc(-c2ccccc2)cc1)n1c(=O)c(-c2cc3ccccc3[nH]2)nc2ccccc21 (stereo not given),.,.,.,.,.,1,.,.,
Cn1ccc2ccc(-c3ccc4c(c3)[C@]3(CCC[C@@H](OCc5ccccc5)[C@@H]3NC(=O)CCc3ccccc3)C(=O)N4Cc3ccccc3)cc21,.,.,.,.,.,-2,.,.,
C/C(=N\O)c1ccc2c3ccccc3n(C)c2c1,0,5,14,-37,44*,11,+,169*,
c1ccc(-c2noc(-c3cccc4ccccc34)n2)nc1,-1,-4,-3,-26,46*,-5,+,+,
O=C(c1c[nH]c2ccc(S(=O)(=O)N3CCC4(CC3)OCCO4)cc2c1=O)N1CCC2(CC1)OCCO2,1,-2,-6,-20,34*,0,46*,44*,
Cc1cccc(NC(=S)N(Cc2ccco2)C(C)c2cccs2)c1 (stereo not given),2,16,4,-2,2,4,.,.,
CC1(C)Cc2c(c(N3CCOCC3)nc3sc(C(=O)Nc4ccc(Cl)cc4)c(N)c23)CO1,1,1,2,-6,9,19,.,.,
Cc1cc(Cl)c2cc3ccccc3cc2n1,0,-4,1,-23,0,-2,.,.,
CCCCNc1c(-c2cccc(-c3ccc(OC)cc3)c2)nc2ccc(C)cn12,232*,6,-4,-23,31*,12,7,2,
O=C(COc1ccc2ccc(=O)oc2c1)NCCN1CCOCC1,.,25,.,.,27*,-11,123*,95*,
COC(=O)c1ccc(Oc2nc(N3CCCCC3)nc(N3CCOCC3)n2)cc1,1,-5,0,-21,-1,-6,.,.,
COc1cc2ccccc2cc1C(=O)Nc1ccc(C)cc1,2,3,14,-82,4,-3,.,.,
Nc1c(C(=O)NCCN2CCOCC2)c2nc3ccccc3nc2n1Cc1ccccc1,-1,3,-9,-31,91*,-7,7,3,
O=C(Nc1cccc2ccccc12)N1CCN(c2ncccn2)CC1,-1,7,-3,-3,50*,10,+,+,
O=C(NC1=N[C@@]2(C=C3CCCCC3n3c(=O)n(-c4ccccc4)c(=O)n32)CN1Cc1ccccc1)c1ccccc1 (stereo not given in full),.,.,.,.,.,4,.,.,
SMILES,PfHsp40 yeast,GDH-TPI counter-1,BJeLR lethal,PrP 5UTR inh,FBA Mtb inh,PrPC surface inh,Mtb FBA confirm,GDH-TPI counter-2,others
Nn1c(SCC(=O)Nc2ccccc2-c2ccccc2)nnc1-c1n[nH]c2c1CCC2,.,.,.,.,.,15,.,.,
COCCNC(=O)c1c(N)n(Cc2ccco2)c2nc3ccccc3nc12,1,18,0,-23,83*,-10,76*,67*,
CN(C(=O)COc1ccc2ccc(=O)oc2c1)C1CCS(=O)(=O)C1 (stereo not given),-2,20,3,-6,38*,3,190*,147*,
COc1ccc2oc(C(=O)N(C)Cc3ccc4c(c3)OCCO4)c(C)c2c1,-2,-6,-11,-1,3,1,.,.,
COc1ccc(-c2c(-c3ccsc3)oc3ccc(N4CCOCC4)cc23)cn1,0,1,9,-17,27,5,.,.,
Cc1ccc2nc(-c3ccc(NC(=S)NCC(C)(C)CN(C)C)cc3)sc2c1,0,2,.,-69,77*,0,69*,53*,
CCOC(=O)NN1C(=O)c2ccccc2NC1c1cccs1 (stereo not given),1,15,2,-10,31*,-3,82*,70*,
COc1ccc(-c2coc3cc(O)c(OC)cc3c2=O)cc1,4,34*,.,-25,44*,-6,84*,54*,
Cc1ccn2c(=O)c(C(=O)O)cnc2c1,1,34*,-5,-8,92*,1,92*,83*,
Cn1c(-c2ccc(C#N)cc2)c(C#Cc2ccccc2)c2ccccc21,-1,4,.,-9,93*,-5,50*,34*,
O=c1c2cc3cc(Cl)ccc3nc2ncn1N1CCCCC1,.,.,.,.,.,-3,.,.,
COc1ccc(/C=C2\CCn3c2nc2cc(C(=O)O)ccc2c3=O)cc1OC,1,14,-2,-2,4,-4,.,.,
Cc1nc(NCCCO)c(C#N)c2c1COC(C)(C)C2,3,5,-6,-12,74*,-2,113*,86*,
CC1=C(C(=O)N2CCOCC2)C(c2ccccc2F)C2=C(CC(C)(C)CC2=O)N1 (stereo not given),1,0,17,-10,55*,-3,84*,73*,
O=C(O)c1cn(-c2ccc(F)cc2)c2cc(N3CCNCC3)c(F)cc2c1=O,-1,9,.,-4,33*,-3,170*,136*,
CC[C@@H](C)[C@H](NC(=O)CNC(=O)Cc1c(C)c2c(cc(C)c3c(C)coc32)oc1=O)C(=O)O,0,12,10,9,82*,4,50*,35*,
CC1Cc2ccccc2N1C(=O)c1cc2c(=O)n3ccccc3nc2n1C (stereo not given),2,8,5,-13,4,1,.,.,
C=CCOc1cccc(CNc2cccc(C(=O)O)c2)c1,-1,7,-5,-47,28*,8,2,6,
